AmpC no deterg – AmpC beta-lactamase inhibition without detergent | AID 485341 | P00811 | Potency, µM (titrated, usually from 57.1 µM), for the others: at the top dose activity change, negative = inhibition, usual class: inhibitors | hit rate 0.52% among 330,000 | AmpC nitrocefin hydrolysis, absorbance 480 nm, 0.0001% Triton;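 also: potency is read from the fitted curve at half-maximal effect; plate controls were no compound for no effect and no enzyme for full effect; nearly all actives have a fitted effect of over 20% in size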
Target sequence (P00811 whole entry, looked up): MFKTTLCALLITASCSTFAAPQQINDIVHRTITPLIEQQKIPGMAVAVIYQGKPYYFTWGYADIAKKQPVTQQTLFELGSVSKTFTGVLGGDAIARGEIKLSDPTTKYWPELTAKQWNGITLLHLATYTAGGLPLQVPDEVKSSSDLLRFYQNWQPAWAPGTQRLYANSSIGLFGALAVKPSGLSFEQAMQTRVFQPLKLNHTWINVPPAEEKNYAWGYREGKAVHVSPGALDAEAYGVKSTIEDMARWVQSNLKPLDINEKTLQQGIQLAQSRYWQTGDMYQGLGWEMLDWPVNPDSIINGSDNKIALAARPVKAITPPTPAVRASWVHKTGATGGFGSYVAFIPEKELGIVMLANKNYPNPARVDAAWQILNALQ
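20 mM phosphate pH 7.0 + 0.01% (detergent screen) or 0.0001% Triton X-100; 5.3 nM AmpC reagent; cpd preinc 15 min RT; nitrocefin (800 uM stock) to start; A480 q20 s × 4 min; Activity was normalised to no-enzyme and no-compound control wells.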
AMA1 RON2 block – AMA1-RON2 (P. falciparum) interaction inhibition; AlphaScreen AMA1-biotinylated RON2 peptide binding; Potency, µM (titrated, usually from 58.2 µM), for inactives: top-dose activity change, negative = inhibition, most hits filed as inhibitors; hit rate 0.2% among 360,000; AID 720542;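 also: potency is read from the fitted curve at half-maximal effect; 0% = vehicle wells and -100% = peptide control; nearly all actives have a fitted effect of over 45% in size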
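AMA1 (3D7) with his tag at 25 nM final met compounds first, then biotinylated RON2 peptide at 25 nM; detection used donor plus acceptor beads, 10 µg/mL apiece, read by AlphaScreen after 30 min at room temperature.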
Cycloheximide cs – affects cycloheximide protein synthesis inhibition readout, counter-screen; max response, %; hit rate 12% among 300,000; cell reporter, cycloheximide protein synthesis inhibition counterscreen; AID 2314; in the data active = max response mostly above about 13%, no sharp cut-off; inactive = mostly below about 14%; also: read at 38.3 µM for the half of the compounds with a filed dose; 0% is about no effect
AmpC inh detg – AmpC beta-lactamase inhibition with detergent present; P00811; AmpC hydrolysis of nitrocefin, absorbance 480 nm, 0.01% Triton; Potency, µM (titrated, usually from 114 µM), for inactives: at the top dose activity change, negative = inhibition, hits mostly inhibitors; hit rate 0.041% among 370,000;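 also: potency is read from the fitted curve at half-maximal effect; 0% = no-compound wells and -100% = no-enzyme wells; nearly all actives have a fitted effect of over 25% in size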
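20 mM phosphate pH 7.0 + 0.01% (detergent screen) or 0.0001% Triton X-100; 5.3 nM AmpC reagent; cpd preinc 15 min RT; nitrocefin (800 uM stock) to start; A480 q20 s × 4 min; Activity was normalised to no-enzyme and no-compound control wells.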
Shiga toxin inh – blocks Shiga toxin action in Vero cells | Vero cells, Shiga toxin protein synthesis inhibition reporter | AID 2315 | hit rate 9.2% among 290,000 | inhibition, % at 38.7 µM; in the data active = inhibition mostly above about 28%, no sharp cut-off; inactive = mostly below about 43%; also: 0% is about no effect
SARS PLP yeast – blocks SARS-CoV papain-like protease in a yeast assay. S. cerevisiae expressing SARS-CoV PLpro, growth rescue. Potency, µM (highest dose often 32.9 µM), for the others: at the top dose activity, positive = growth rescue, usual class: activators. hit rate 0.19% among 330,000. AID 485353; calls by dose curve; also: potency is read from the fitted curve at half-maximal effect; 0% is about no effect; nearly all actives have a fitted effect of over 55% in size
* = called active by the depositor; ? = inconclusive; · = no result shown; [ ] = another dose, or the depositor's remark. Shown is part of a subset that was picked to be rich in hits. Unless noted, calls follow the shape of the dose curve; as a rule, active = well fitted curve in the direction sought with a large enough effect; inconclusive = small, poorly fitted or top-dose-only effect, or another doubt; inactive = no such curve, though single readings can be large; an effect the other way counts as inactive or inconclusive.

SMILES	AmpC no deterg	AMA1 RON2 block	Cycloheximide cs	AmpC inh detg	Shiga toxin inh	SARS PLP yeast
Cc1nnsc1SCCNC(=O)Nc1ccc(Cl)cc1	-13.4%[2.29 µM]	1.0%	23.7*	3.0%	81.8*	-1.7%
COC(=O)c1ccc2nc(NC(=O)C(C)(C)C)sc2c1	-4.9%	5.3%	-6.8	-0.5%	-7.3	-7.3%
O=C(NC1CCCCC1)c1ccc(-c2cccc([N+](=O)[O-])c2)o1	-21.4%	-2.0%	55.6*	?	74.1*	-13.0%
CC(=N/O)/C(C)=N\NC(=O)c1ccccn1	-0.4%	80.7%	14.4	3.4%	56.3	-6.3%
Cc1[nH]n(-c2ccccc2)c(=O)c1/C=C1/C=c2ccccc2=N1	-18.5%	-16.7%	17.2*	1.4%	17.2	-4.5%
COc1ccc(S(=O)(=O)N(C)Cc2nc(-c3cccc(C)c3)no2)cc1	·	·	·	1.2%	·	·
CCc1ccc(NC(=O)NCCCN2CCCC2=O)cc1	-3.8%	-2.1%	27.7*	5.7%	31.2*	7.8%
COc1ccc(NC(=O)c2ccc3nc(C)sc3c2)cc1	-14.0%	-23.6%	64.3*	1.0%	128.8*	-3.0%
COC(=O)c1c(-c2ccc(Cl)cc2)noc1N1CCN(c2cc(C)ccc2C)CC1	·	·	·	-8.2%	·	·
Cc1ccc(NC(=O)c2ccc(CN3CCc4ccccc4C3)cc2)cc1	-16.1%	-0.2%	3.3	?	16.5	-17.7%
COC(=O)N/N=C/c1ccc(-c2ccccc2Cl)o1	-14.1%	-0.5%	40.7*	5.2%	40.8*	-7.2%
CC(C)NCC(O)COc1c(F)cc(Br)cc1F (stereo not given)	-9.9%	5.3%	-1.3	?	3.1	-1.3%
O=C(CSc1ncn[nH]1)c1ccc(OC(F)F)cc1	-20.4%	2.8%	14.2*	0.2%	21.4	-0.3%
CCOc1ccc(NC(=S)NNC(=O)c2cc(Br)ccc2Cl)cc1	-40.5%	106.5%	9.0	-9.7%	-3.2	-2.6%
O=C(NCC1CCCO1)c1cccnc1NCc1ccc(F)cc1 (stereo not given)	-5.6%	0.0%	-2.8	0.0%	-17.2	-2.8%
O=C(COc1cccc(C(F)(F)F)c1)NCC(c1ccco1)N1CCCC1 (stereo not given)	95.6%	4.6%	·	·	·	2.6%
Cc1cccc(C(=O)O/N=C(\N)CS(=O)(=O)c2ccccc2)c1	-15.8%	-2.8%	15.6*	-9.0%	48.1	4.6%
Cc1ccc2[nH]c(=O)c(CN(Cc3ccccc3)C(=S)NCCCN(C)C)cc2c1	-18.9%	5.1%	26.1*	-7.7%	48.0*	1.1%
O=C(Nc1ccc2nc(-c3cccnc3)[nH]c2c1)c1ccccc1F	-26.5%	-6.5%	15.0*	2.5%	28.1	-0.4%
Cc1ccc(C(C)C)c(OCCn2c(=O)oc3ccccc32)c1	2.7%	-11.7%	-3.1	1.0%	6.4	-6.1%
CC(C)c1ccc(OCCCN2CCCC2)cc1	3.4%	-9.4%	-1.7	-1.9%	-1.8	0.9%
CC(=O)c1cnc2cc(-c3ccccc3)nn2c1C	-10.3%	10.0%	43.3*	3.1%	57.3*	-6.1%
O=C(Nc1ccc(COc2ccccc2)cc1)Nc1cccc(C(=O)O)c1	-40.9%	-7.7%	17.2*	?	19.6	1.7%
O=C(Nc1cccnc1)c1ccccc1O	-18.1%	11.7%	20.7*	-0.5%	57.6*	-10.9%
O=C1c2ccccc2C(=O)N1CSc1nnc(Nc2ccccc2F)s1	-4.9%	12.6%	21.9*	-0.9%	30.0	20.0%
SMILES	AmpC no deterg	AMA1 RON2 block	Cycloheximide cs	AmpC inh detg	Shiga toxin inh	SARS PLP yeast
COc1ccc(-c2nc3ccc(C)cn3c2NCc2ccc3c(c2)OCO3)cc1	0.1%	-13.4%	55.3*	0.2%	125.0*	-2.8%
COc1cccc(OCC(=O)NNC(=O)C(=O)Nc2ccc(OC)cc2OC)c1	-9.3%	82.6%	7.5	-0.3%	-2.6	1.3%
Cc1occc1C(=O)NCc1ccccc1	-22.1%	-1.7%	0.7	-15.8%	30.4	1.0%
Cc1nn(C(=O)c2ccc(Br)cc2)c(C)c1Sc1ccccc1	·	·	·	3.4%	·	·
COCCn1c(-c2ccccc2)cnc1SCC(=O)Nc1cccc2ccccc12	14.3%	?	10.1	?	-2.1	-18.2%
C(=N\Nc1nc(Nc2ccccc2)nc(N2CCCCC2)n1)/c1ccco1	?	·	27.7*	0.8%	32.0*	-4.1%
Cc1ccc(-n2c(O)c(C=Nc3ccccc3N)c(=O)[nH]c2=O)cc1C	47.9%	28.0%	45.6*	-11.4%	67.2*	-3.2%
c1ccc(COn2nnc3ccccc32)c(COn2nnc3ccccc32)c1	-30.7%	0.9%	-0.5	-11.7%	-6.4	-15.9%
CC(C)N(C(=O)CSc1nnc(NC(=O)c2ccco2)s1)C(C)C	-19.8%	-3.4%	-0.6	-3.7%	-5.9	-10.8%
Cn1c(-c2ccc(F)cc2)cnc1NCc1cc2c(cc1[N+](=O)[O-])OCO2	-29.7%	?	32.8*	-1.2%	28.0	-15.7%
O=c1[nH]c(SCc2ccccc2Cl)nc2[nH]ncc12	-2.9%	4.7%	14.1	-3.4%	33.6	0.2%
COc1cccc2c1OCC/C2=N\NC(=O)COc1ccc(C)cc1	35.4%	0.9%	16.0	-1.2%	23.5*	-2.1%
CCOC(=O)Oc1ccc2c(=O)c(Oc3cccc(C)c3)coc2c1	-12.0%	2.6%	21.0*	-1.4%	23.7	-34.6%
CCCCn1cnc2sc(-c3ccccc3)cc2c1=O	-5.7%	-24.1%	38.4*	-0.8%	98.3*	-16.9%
CCCn1nnc(NC(=O)c2ccccc2Cl)n1	1.5%	-2.2%	26.8*	-5.9%	46.4	-1.7%
COc1ccc(-n2cnnc2SCC(=O)c2cc(C)n(Cc3cccs3)c2C)cc1	46.7%	?	-3.7	?	-1.0	-3.1%
COc1ccc(-c2csc(-c3cccs3)n2)c(OC)c1	-20.7%	35.5%	33.7*	3.2%	69.8*	-7.8%
COc1cc(/C=N/NC(=O)CCc2ccccc2)ccc1O	-12.4%	-2.7%	19.7	2.5%	-19.5	2.6%
CCC(C)(C)NC(=O)CN(C(=O)C(=O)Nc1ccc2c(c1)OCCO2)C1CC1	-6.9%	-3.4%	12.4*	-5.7%	14.2	-11.1%
